Consider 46 molecules from ChEMBL document CHEMBL3988442, “University of Dundee, Small-Polar-MMV Screening Library” (2021).

For test [1], the target named is T1, Aspartate--tRNA(Asp/Asn) ligase (Mycobacterium tuberculosis (strain ATCC 25618 / H37Rv)) (UniProt P9WFW3). Also: in the data most compounds retested in dose-response had high values.
T1 sequence (whole entry): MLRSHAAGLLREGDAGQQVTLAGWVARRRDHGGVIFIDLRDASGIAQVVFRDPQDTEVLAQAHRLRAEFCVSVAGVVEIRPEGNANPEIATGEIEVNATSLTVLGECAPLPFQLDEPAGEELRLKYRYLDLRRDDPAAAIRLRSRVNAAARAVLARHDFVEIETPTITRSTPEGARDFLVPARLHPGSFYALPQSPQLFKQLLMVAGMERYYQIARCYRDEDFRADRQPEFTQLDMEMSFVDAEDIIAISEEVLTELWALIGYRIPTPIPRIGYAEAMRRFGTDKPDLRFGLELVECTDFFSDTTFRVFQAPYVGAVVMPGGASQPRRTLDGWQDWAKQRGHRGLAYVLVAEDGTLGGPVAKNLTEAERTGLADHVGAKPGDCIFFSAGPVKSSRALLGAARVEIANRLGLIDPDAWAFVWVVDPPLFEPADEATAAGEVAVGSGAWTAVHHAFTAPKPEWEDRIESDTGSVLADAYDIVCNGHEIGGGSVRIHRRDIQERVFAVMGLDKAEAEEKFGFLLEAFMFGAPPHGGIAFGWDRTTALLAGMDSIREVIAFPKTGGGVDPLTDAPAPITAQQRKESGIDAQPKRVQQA
Briefly: Assay for Asp RNA synthetase-1 from Mycobacterium tuberculosis. It is filed as functional. The arrangement: scale not given: direction of the effect not stated beside the values. The following applies: 30 µM.

The target of test [2] is Shiga toxin 2 (Escherichia coli O157:H7) (UniProt P09385+P09386). Briefly: E. coli 0.157:H7 Shiga Toxin SOP - stx2 screening assay. The test is classed as functional. The arrangement: scale not given: direction of the effect not stated beside the values. As to conditions: 30 µM.

In the case of `Cc1ccc(N2CCCc3sc(C(=O)NCc4cccnc4)nc32)nn1`, the Percent Effect in test [1] is -2.44%; in test [2], -41.7%.

Take `Nc1ncc2c(n1)CN(C1CCCC1)C2=O`: the figures for the Percent Effect in test [1] and in test [2] were 6.87% and -55.7%, respectively.

`Cc1cccc(-n2c(C)cc(C(=O)N3CCn4c(C)nnc4C3)c2C)c1`: the Percent Effect in test [1] amounted to 3.51%; in test [2], 36.2%.

With `Cn1ccnc1CN1CCN(c2ccc(C#N)cc2F)CC1`, the Percent Effect in test [1] is -2.39%; in test [2], -29.4%.

For `CC(C)N1CCC(Cc2cnc(-c3cccc(C(=O)O)c3)cn2)C1` (configuration not stated), the results for the Percent Effect in test [1] and in test [2] were -5.2% and 16%, respectively.

Consider `O=C(NCC1CCOCC1)[C@H]1C[C@@H]2CCN(Cc3ccncc3)C[C@@H]2O1`, for which the figures for the Percent Effect in test [1] and in test [2] were 2.48% and -19.5%, respectively.

Consider `COc1ccc(NC(C)C(=O)NCCc2cccs2)cc1F` (configuration not stated), for which the Percent Effect in test [1] was 7.04%; in test [2], -24.3%.

Regarding `Cc1cc(CN2CCN(C(=O)c3sccc3C(C)C)CC2)no1`, the Percent Effect in test [1] was 0.346%; in test [2], 7.17%.

As to `CCN1CCC(NC(=O)CN2CCc3c(ncn3C)C2)CC1`, the Percent Effect is -4.88% in test [1] and 19.9% in test [2].

Turning to `CC(C)S(=O)(=O)NCC1CCCN(C(=O)c2cccnc2)C1` (configuration not stated), the Percent Effect was -0.834% in test [1] and -4.9% in test [2].

On to `Cc1cc(C)n(C2CN(CC(O)c3ccc(F)cc3)C2)n1` (configuration not stated), for which the Percent Effect in test [1] is 2.19%; in test [2], 6.15%.

Consider `Cc1nc(C)n(CC2CCCN2Cc2cn3c(C)cccc3n2)n1` (configuration not stated), for which the Percent Effect in test [1] was -5.04%; in test [2] it was -2.35%.

For `O=C(c1ccccc1N1CCOCC1)N1CCCC(n2cccn2)C1` (configuration not stated), the Percent Effect in test [1] was determined as 0.062%; in test [2] it was 19.5%.

In the case of `O=C(c1cccs1)N1CC[C@H](O)[C@@H]1Cc1ccccc1`, the results for the Percent Effect in test [1] and in test [2] were 0.296% and -7.22%, respectively.

Turning to `Cc1cnn(CC2CN(Cc3nccn3C)CCO2)c1` (configuration not stated), the Percent Effect in test [1] was -3.32%; in test [2], 17.1%.

In the case of `CCN(Cc1ccc2c(c1)OCCO2)S(=O)(=O)N(C)C(C)C`, the Percent Effect in test [1] is -0.607%; in test [2] it was 9.34%.

Take `CC(C)NC(=O)c1sccc1N(C)S(=O)(=O)c1ccc(Cl)cc1`: the Percent Effect was 4.25% in test [1] and -18.9% in test [2].

For `CN(Cc1ccc(C#N)cc1)Cc1noc(C(C)(C)C)n1`, the values for the Percent Effect in test [1] and in test [2] were -2.67% and -19%, respectively.

As for `CN(C)c1ccccc1C(=O)N1C[C@@H](CN2CCCCC2)[C@@H](CO)C1`, the Percent Effect in test [1] was -5.26%; in test [2], 17.7%.

Turning to `Cc1nn2cccnc2c1C(=O)N1CCCC(n2ccnc2)C1` (configuration not stated), the Percent Effect in test [1] was 6.28%; in test [2], -29.8%.

Regarding `CN(Cc1nnc(C2CC2)n1C)C1CCN(Cc2ccccc2F)C1` (configuration not stated), the Percent Effect in test [1] was -3.49%; in test [2] it was -40.3%.

On to `CO[C@@H]1CCN(Cc2cnn(C)c2)[C@@H]2CN(Cc3ccco3)C[C@@H]21`, for which the Percent Effect in test [1] is -4.07%; in test [2] it was -22%.

Turning to `CC(=O)c1cc(CC(=O)NCc2ccc(F)cc2)cs1`, the Percent Effect in test [1] was 1.48%; in test [2] it was -11.3%.

For the molecule `COCC(NC(=O)c1cnn(C)c1)c1cccc(C(F)(F)F)c1` (configuration not stated), the Percent Effect in test [1] was -1.9%; in test [2] it was -12.8%.

For `c1cnn(CC2CN(Cc3nc(-c4ccsc4)no3)CCO2)c1` (configuration not stated), the Percent Effect in test [1] was -2.68%; in test [2] it was 35%.

Take `Cc1cc(C)n(CCCNC(=O)C(C)NC(=O)c2ccccc2Cl)n1` (configuration not stated): the Percent Effect is 1.92% in test [1] and -4.43% in test [2].

Take `Cc1nn(C)c(N2CCOCC2)c1CNC(C)c1ccco1` (configuration not stated): the Percent Effect in test [1] was -3.01%; in test [2] it was 5.98%.

As for `Cc1nc(CNCC2CCCN2c2cccnn2)cs1` (configuration not stated), the values for the Percent Effect in test [1] and in test [2] were -0.7% and 15.4%, respectively.

`CCO[C@@H]1CO[C@@]2(CCCN(Cc3scnc3C)C2)C1`: the Percent Effect is -7.13% in test [1] and -25% in test [2].

As to `Cc1nc(CN2C[C@@H]3CN(C(=O)c4ccnnc4)C[C@@H]3C2=O)cs1`, the Percent Effect was -3.71% in test [1] and -1.02% in test [2].

For `OC1CCN(Cc2c(C3CCCNC3)[nH]c3ncccc23)CC1` (configuration not stated), the Percent Effect is 7.49% in test [1] and -0.778% in test [2].

Turning to `Cc1nc(C)n(C2CCCN(C(=O)c3csc(C(C)C)n3)C2)n1` (configuration not stated), the Percent Effect in test [1] was 7.62%; in test [2] it was 4.53%.

In the case of `COCCN(Cc1ccoc1)C(=O)c1ccccc1Cl`, the figures for the Percent Effect in test [1] and in test [2] were 2.46% and 6.17%, respectively.

With `Cc1nc(CN2CCCN(CC(=O)Nc3cccnc3)CC2)no1`, the Percent Effect is 1.58% in test [1] and 16.4% in test [2].

In the case of `CCc1ccc(O)c(C(=O)NC2CCN(Cc3ccncc3)CC2)c1`, the Percent Effect in test [1] was -4.26%; in test [2], -67.7%.

In the case of `Fc1ccc2c(c1)C(NCc1nnc3n1CCCCC3)CCCO2` (configuration not stated), the Percent Effect was -3.62% in test [1] and -12.2% in test [2].

Consider `CN(Cc1ccc(OC(F)F)cc1)C(=O)CS(=O)(=O)c1ccc(Cl)cc1`, for which the values for the Percent Effect in test [1] and in test [2] were 0.524% and 15%, respectively.

For `CCOC(=O)[C@]12CCCN(Cc3nccs3)C[C@H]1CN(C(C)=O)C2`, the results for the Percent Effect in test [1] and in test [2] were 2.52% and -5.93%, respectively.

As to `Cc1ccc(C(=O)NCC2(O)CCOCC2)cc1Br`, the Percent Effect in test [1] is -1.3%; in test [2], 8.46%.

With `CC(=O)NCC(=O)N1CC[C@H](OCC2CC2)[C@@H]1Cc1cccnc1`, the Percent Effect amounted to 1.14% in test [1] and 5.09% in test [2].

Take `Cc1cccc(-c2nc(C)nn2CC(=O)N(C)C2CC2)c1`: the Percent Effect in test [1] is -4.28%; in test [2] it was 6.5%.

Turning to `CNS(=O)(=O)Cc1ccc(CNC(=O)c2cccc(C)n2)cc1`, the Percent Effect in test [1] is -1.85%; in test [2], -5.04%.

For `CS(=O)(=O)Cc1cccc(C(=O)NCC2Cc3ccccc3O2)c1` (configuration not stated), the figures for the Percent Effect in test [1] and in test [2] were 8.39% and -0.655%, respectively.

Consider `CN(C)C(=O)COCc1cncc2c1CCN(Cc1cnn(C)c1)C2`, for which the values for the Percent Effect in test [1] and in test [2] were 6.12% and -43%, respectively.

Regarding `CN(C)CC1CSCCCN1C(=O)c1ccc(C(C)(C)C)cc1` (configuration not stated), the Percent Effect in test [1] is -2.32%; in test [2], 10.3%.

In the case of `COCCN(Cc1ccc(F)cc1Cl)C(=O)c1ccc(=O)[nH]n1`, the Percent Effect is -1.92% in test [1] and 2.84% in test [2].
